# Experimental data as given in paper PMC8384837, “Expanding the binding specificity for RNA recognition by a PUF domain”.
# How the values were obtained:
# Assay in all cases: yeast three-hybrid, YBZ-1, SC-Leu-His + 0.5 mM 3-AT, 4 days
# Settings in all cases: tags: N-Gal4 AD-HA kept; label: inside an RPR1-promoter hybrid RNA with tandem MS2 sites; ssRNA
# PUM1 PUF domain R5-QKA = PUM1 PUF domain R5-QKA (Homo sapiens, UniProt Q14671 828-1176, C1007Q;R1008K;Q1011A)
# In short: (§1)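 The interaction score is the logarithmic change in variant frequency from input to selection. It uses log2, with a pseudocount of 1 for absent variants, and frequencies came from PCR-amplified, Illumina-sequenced repeat regions. The libraries were Pumilio-1 PUF domains randomized at the three base-contacting residues per repeat, co-expressed with matching RNA elements in strain YBZ-1 (LexA–MS2 coat fusion, HIS3 reporter). Plating lasted four days on SC-Leu (input) or SC-Leu-His + 0.5 mM 3-AT (selection).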
# PUM1 PUF domain R5-KRF = PUM1 PUF domain R5-KRF (Homo sapiens, UniProt Q14671 828-1176, C1007K;Q1011F)
# In short: as §1
# PUM1 PUF domain R5-RYG = PUM1 PUF domain R5-RYG (Homo sapiens, UniProt Q14671 828-1176, C1007R;R1008Y;Q1011G)
# In short: as §1
# PUM1 PUF domain R5-KGT = PUM1 PUF domain R5-KGT (Homo sapiens, UniProt Q14671 828-1176, C1007K;R1008G;Q1011T)
# In short: as §1
# PUM1 PUF domain R5-GYL = PUM1 PUF domain R5-GYL (Homo sapiens, UniProt Q14671 828-1176, C1007G;R1008Y;Q1011L)
# In short: as §1
# PUM1 PUF domain R5-WHR = PUM1 PUF domain R5-WHR (Homo sapiens, UniProt Q14671 828-1176, C1007W;R1008H;Q1011R)
# In short: as §1
# PUM1 PUF domain R5-RLD = PUM1 PUF domain R5-RLD (Homo sapiens, UniProt Q14671 828-1176, C1007R;R1008L;Q1011D)
# In short: as §1
# PUM1 PUF domain R3-FFL = PUM1 PUF domain R3-FFL (Homo sapiens, UniProt Q14671 828-1176, C935F;R936F;Q939L)
# In short: as §1
# PUM1 PUF domain R4-LGC = PUM1 PUF domain R4-LGC (Homo sapiens, UniProt Q14671 828-1176, N971L;H972G;Q975C)
# In short: as §1
# PUM1 PUF domain R6-IWS = target: T1, PUM1 PUF domain R6-IWS (Homo sapiens, UniProt Q14671 828-1176, N1043I;Y1044W;Q1047S)
# T1 sequence: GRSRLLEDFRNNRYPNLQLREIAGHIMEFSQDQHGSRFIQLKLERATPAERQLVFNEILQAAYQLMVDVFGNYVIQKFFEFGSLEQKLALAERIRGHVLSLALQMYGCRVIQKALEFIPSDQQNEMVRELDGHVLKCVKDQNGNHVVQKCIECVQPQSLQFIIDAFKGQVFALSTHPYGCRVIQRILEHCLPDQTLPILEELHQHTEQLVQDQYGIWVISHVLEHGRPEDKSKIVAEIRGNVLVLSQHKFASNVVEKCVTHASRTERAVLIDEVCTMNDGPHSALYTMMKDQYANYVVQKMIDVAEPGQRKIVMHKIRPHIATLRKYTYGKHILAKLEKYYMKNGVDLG
# In short: as §1
# PUM1 PUF domain R3-RAC = PUM1 PUF domain R3-RAC (Homo sapiens, UniProt Q14671 828-1176, C935R;R936A;Q939C)
# In short: as §1
# PUM1 PUF domain R3-RCR = PUM1 PUF domain R3-RCR (Homo sapiens, UniProt Q14671 828-1176, C935R;R936C;Q939R)
# In short: as §1
# PUM1 PUF domain R7-RAS = PUM1 PUF domain R7-RAS (Homo sapiens, UniProt Q14671 828-1176, S1079R;N1080A;E1083S)
# In short: as §1
# PUM1 PUF domain R1-FAR = PUM1 PUF domain R1-FAR (Homo sapiens, UniProt Q14671 828-1176, S863F;R864A;Q867R)
# In short: as §1
# PUM1 PUF domain R1-GMR = PUM1 PUF domain R1-GMR (Homo sapiens, UniProt Q14671 828-1176, S863G;R864M;Q867R)
# In short: as §1
# PUM1 PUF domain R2-EHL = PUM1 PUF domain R2-EHL (Homo sapiens, UniProt Q14671 828-1176, N899E;Y900H;Q903L)
# In short: as §1
# PUM1 PUF domain R2-RVN = PUM1 PUF domain R2-RVN (Homo sapiens, UniProt Q14671 828-1176, N899R;Y900V;Q903N)
# In short: as §1
# PUM1 PUF domain R8-SFQ = PUM1 PUF domain R8-SFQ (Homo sapiens, UniProt Q14671 828-1176, N1122S;Y1123F)
# In short: as §1
sequence,measurement,setting,value
GGCUAGAACUAGUGGAUCCCCCGGCGCCCGGCGGCUCGAGCCCGGGUAAGUGUCAAUAGUCUGCAUGCCGCCGGGCGCCAUGCCUGCAGGUCGACUCUAGAAAACAUG,binding signal,PUM1 PUF domain R5-QKA,2.79 log2 enrichment (interaction score)
same,binding signal,PUM1 PUF domain R5-KRF,2.59 log2 enrichment (interaction score)
same,binding signal,PUM1 PUF domain R5-RYG,5.09 log2 enrichment (interaction score)
same,binding signal,PUM1 PUF domain R5-KGT,2.31 log2 enrichment (interaction score)
same,binding signal,PUM1 PUF domain R5-GYL,0.48 log2 enrichment (interaction score)
same,binding signal,PUM1 PUF domain R5-WHR,3.55 log2 enrichment (interaction score)
same,binding signal,PUM1 PUF domain R5-RLD,2.78 log2 enrichment (interaction score)
GGCUAGAACUAGUGGAUCCCCCGGCGCCCGGCGGCUCGAGCCCGGGUAAGUGUAAAUAGUCUGCAUGCCGCCGGGCGCCAUGCCUGCAGGUCGACUCUAGAAAACAUG,binding signal,PUM1 PUF domain R5-RYG,2.94 log2 enrichment (interaction score)
same,binding signal,PUM1 PUF domain R3-FFL,3.27 log2 enrichment (interaction score)
same,binding signal,PUM1 PUF domain R4-LGC,4 log2 enrichment (interaction score)
same,binding signal,PUM1 PUF domain R6-IWS,2.75 log2 enrichment (interaction score)
GGCUAGAACUAGUGGAUCCCCCGGCGCCCGGCGGCUCGAGCCCGGGUAAGUGUUAAUAGUCUGCAUGCCGCCGGGCGCCAUGCCUGCAGGUCGACUCUAGAAAACAUG,binding signal,PUM1 PUF domain R5-KGT,2.93 log2 enrichment (interaction score)
same,binding signal,PUM1 PUF domain R5-GYL,7.41 log2 enrichment (interaction score)
same,binding signal,PUM1 PUF domain R5-WHR,4.76 log2 enrichment (interaction score)
same,binding signal,PUM1 PUF domain R5-RLD,0.72 log2 enrichment (interaction score)
GGCUAGAACUAGUGGAUCCCCCGGCGCCCGGCGGCUCGAGCCCGGGUAAGUGUAAUUAGUCUGCAUGCCGCCGGGCGCCAUGCCUGCAGGUCGACUCUAGAAAACAUG,binding signal,PUM1 PUF domain R3-RAC,4.24 log2 enrichment (interaction score)
same,binding signal,PUM1 PUF domain R3-RCR,2.77 log2 enrichment (interaction score)
GGCUAGAACUAGUGGAUCCCCCGGCGCCCGGCGGCUCGAGCCCGGGUAAGUUUAAAUAGUCUGCAUGCCGCCGGGCGCCAUGCCUGCAGGUCGACUCUAGAAAACAUG,binding signal,PUM1 PUF domain R7-RAS,2.46 log2 enrichment (interaction score)
GGCUAGAACUAGUGGAUCCCCCGGCGCCCGGCGGCUCGAGCCCGGGUAAGUGUAAAUCGUCUGCAUGCCGCCGGGCGCCAUGCCUGCAGGUCGACUCUAGAAAACAUG,binding signal,PUM1 PUF domain R1-FAR,0.5 log2 enrichment (interaction score)
same,binding signal,PUM1 PUF domain R1-GMR,3.57 log2 enrichment (interaction score)
GGCUAGAACUAGUGGAUCCCCCGGCGCCCGGCGGCUCGAGCCCGGGUAAGUGUAAAUUGUCUGCAUGCCGCCGGGCGCCAUGCCUGCAGGUCGACUCUAGAAAACAUG,binding signal,PUM1 PUF domain R1-FAR,4.18 log2 enrichment (interaction score)
same,binding signal,PUM1 PUF domain R1-GMR,1.96 log2 enrichment (interaction score)
GGCUAGAACUAGUGGAUCCCCCGGCGCCCGGCGGCUCGAGCCCGGGUAAGUGUAAAAAGUCUGCAUGCCGCCGGGCGCCAUGCCUGCAGGUCGACUCUAGAAAACAUG,binding signal,PUM1 PUF domain R2-EHL,3.07 log2 enrichment (interaction score)
GGCUAGAACUAGUGGAUCCCCCGGCGCCCGGCGGCUCGAGCCCGGGUAAGUGUAAAGAGUCUGCAUGCCGCCGGGCGCCAUGCCUGCAGGUCGACUCUAGAAAACAUG,binding signal,PUM1 PUF domain R2-RVN,3.32 log2 enrichment (interaction score)
GGCUAGAACUAGUGGAUCCCCCGGCGCCCGGCGGCUCGAGCCCGGGUAAGCGUAAAUAGUCUGCAUGCCGCCGGGCGCCAUGCCUGCAGGUCGACUCUAGAAAACAUG,binding signal,PUM1 PUF domain R8-SFQ,2.84 log2 enrichment (interaction score)
